Inconclusive results are not listed. The source made the active and inactive calls. Unless noted, calls come from the whole dose curve; as a rule, active = well fitted curve in the direction sought with a large enough effect; inconclusive = small, poorly fitted or top-dose-only effect, or another doubt; inactive = no such curve, though single readings can be large; an effect the other way counts as inactive or inconclusive.
Assays:
[1] = system: Zika virus NS2B-NS3 protease (linked construct); experiment: Primary screen NINDS Rhodamine qHTS for Zika virus inhibitors (AID 1347160); note: nearly all actives have a fitted effect of over 55% in size; note: potency is the fitted concentration of half-maximal effect
Summary of the method: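 In 10 mM Tris-HCl pH 8.0 containing 0.01% Tween 20, linked NS2B-NS3 protease (25 nM final) is exposed to test compounds for 15 min. Cleavage of 1.5 microM Rhodamine110 substrate is tracked by fluorescence over 15 min.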

[2] = OV-KATE Cancer Cell Toxicity qHTS against the NCATS CANVASS Library (AID 1347345); note: % is set by controls: 0 for no effect and ±100 for the full control effect
Summary of the method: (§1)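 Viability read-out: CellTiter-Glo luminescence after 72 h compound exposure at 37 °C/5% CO2. Cells plated at 1000/well, 4 h pre-incubation; 11-point titration. Bortezomib served as control.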

[3] = OV-SAHO Cancer Cell Toxicity qHTS against the NCATS CANVASS Library (AID 1347348); note: % is set by controls: 0 for no effect and ±100 for the full control effect; nearly all actives have a fitted effect of over 55% in size
Summary of the method: as §1

[4] = COV-362 Cancer Cell Toxicity qHTS against the NCATS CANVASS Library (AID 1347352); note: % is set by controls: 0 for no effect and ±100 for the full control effect
Summary of the method: (§2)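 qHTS cytotoxicity: compounds tested in 11 concentrations on 1000 seeded cells per well over 72 h; bortezomib served as control; signal from CellTiter-Glo luminescence.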

[5] = UWB1.289-WTBRCA1 Cancer Cell Toxicity qHTS against the NCATS CANVASS Library (AID 1347354)
Summary of the method: as §2

[6] = HEK293 24hr Apoptosis Induction qHTS against the NCATS CANVASS Library (AID 1347359); note: 0% is about no effect
Summary of the method: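 HEK293 cells, 500 per well, exposed to an 11-point compound series for 24 hours at 37 degrees C. Caspase 3/7 activity read by Caspase-Glo luminescence (DEVD substrate) after 15 min at room temperature.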

[7] = HEK293 12hr Apoptosis Induction qHTS against the NCATS CANVASS Library (AID 1347361); note: 0% is about no effect
Summary of the method: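 HEK293 cells (500/well, DMEM + 10% FBS) were exposed to natural products across an 11-point series for 12 hours at 37 degrees C. Caspase-3/7 activity was then measured with DEVD luciferase luminescence after 15 min at room temperature.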

[8] = system: NAD(P)H diaphorase (Clostridium kluyveri); experiment: Diaphorse counterscreen qHTS: Assay Interference Panel against the NCATS CANVASS Library (AID 1347362); note: 0% is about no effect
Summary of the method: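 Clostridium kluyveri diaphorase in PBS + 0.01% Tween-20 preincubated 15 min with compounds. Resazurin and NADH then added for 5 min at room temperature in the dark; resorufin fluorescence read (ex 525, em 598).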

[9] = molecular target: Luciferin 4-monooxygenase (Photinus pyralis) (UniProt P08659); experiment: Firefly luciferase counterscreen qHTS: Assay Interference Panel against the NCATS CANVASS Library (AID 1347363); note: 0% is about no effect
Sequence of Luciferin 4-monooxygenase (Photinus pyralis) (P08659 whole entry, looked up): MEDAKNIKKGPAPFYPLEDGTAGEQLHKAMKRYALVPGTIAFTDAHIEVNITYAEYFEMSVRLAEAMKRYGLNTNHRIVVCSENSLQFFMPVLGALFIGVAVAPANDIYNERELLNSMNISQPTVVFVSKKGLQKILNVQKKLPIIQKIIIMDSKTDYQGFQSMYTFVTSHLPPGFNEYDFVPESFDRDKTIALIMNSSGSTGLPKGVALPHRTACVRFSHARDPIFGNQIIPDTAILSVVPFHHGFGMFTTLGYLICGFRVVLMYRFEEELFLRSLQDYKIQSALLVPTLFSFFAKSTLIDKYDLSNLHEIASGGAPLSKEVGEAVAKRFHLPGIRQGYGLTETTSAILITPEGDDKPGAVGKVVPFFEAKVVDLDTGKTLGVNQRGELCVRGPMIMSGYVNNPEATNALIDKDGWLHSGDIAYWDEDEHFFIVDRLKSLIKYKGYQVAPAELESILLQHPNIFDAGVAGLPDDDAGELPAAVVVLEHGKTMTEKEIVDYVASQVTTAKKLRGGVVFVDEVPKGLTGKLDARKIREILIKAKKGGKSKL
Summary of the method: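 Purified P. pyralis luciferase (0.04 ug/mL, 4x reagent) added to Tris-acetate buffer with 0.013 mM D-luciferin, 0.013 mM ATP and 13.3 mM Mg-acetate; compounds preincubated 15 min, then luminescence read after 5 min, RT.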

[10] = molecular target: Cytochrome P450 3A4 (Homo sapiens) (UniProt P08684); experiment: qHTS Assay for Activators of Cytochrome P450 3A4 (AID 885); note: nearly all actives have a fitted effect of over 65% in size; note: potency is the fitted concentration of half-maximal effect
Sequence of Cytochrome P450 3A4 (Homo sapiens) (P08684 whole entry, looked up): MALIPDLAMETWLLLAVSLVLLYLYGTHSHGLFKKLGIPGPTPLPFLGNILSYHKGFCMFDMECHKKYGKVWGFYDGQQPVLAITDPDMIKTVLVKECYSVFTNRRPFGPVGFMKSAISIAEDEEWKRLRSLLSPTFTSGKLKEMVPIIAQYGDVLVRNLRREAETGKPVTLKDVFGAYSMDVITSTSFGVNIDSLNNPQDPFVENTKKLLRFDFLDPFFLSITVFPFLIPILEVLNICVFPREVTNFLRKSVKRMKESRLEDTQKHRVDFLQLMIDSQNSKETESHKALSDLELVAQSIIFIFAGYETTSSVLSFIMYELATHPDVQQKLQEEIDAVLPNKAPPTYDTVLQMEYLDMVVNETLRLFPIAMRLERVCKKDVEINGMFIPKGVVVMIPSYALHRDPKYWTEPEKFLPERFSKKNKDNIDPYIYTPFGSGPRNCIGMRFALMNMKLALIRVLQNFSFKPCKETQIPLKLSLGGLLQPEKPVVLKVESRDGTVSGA
Summary of the method: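 Signal was normalized against complete inhibition by 57 uM ketoconazole. The reaction used 20nM CYP3A4 with 25uM Luciferin-PPXE, 10-min compound preincubation and a 60-min NADPH-supported step at RT.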

[11] = system: Zika virus NS2B-NS3 protease; experiment: Primary screen GU AMC qHTS for Zika virus inhibitors (AID 1347154);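 note: 0% = no-inhibitor control and -100% = no-enzyme control; nearly all actives have a fitted effect of over 70% in size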
Summary of the method: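 Unlinked Zika NS2B hydrophilic domain–NS3 protease complex at 25 nM in 10 mM Tris-HCl pH 8.0, 0.01% Tween 20, with an AMC peptide substrate. Fluorescence change (340/450 nm) over 15 min at room temperature, normalized to controls, fitted to 4-parameter Hill.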

[12] = molecular target: Mitogen-activated protein kinase 10 (Mus musculus) (UniProt Q61831); experiment: JNK3 AlphaScreen Assay (AID 530; active = well fitted curve in either direction with a large enough effect, not every such curve was filed as active;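 note: kinase came from lysate of stimulated human HepG2 cells; signal reports phosphorylation of biotinylated GST-cJun 1-79 at Ser73 with 10 µM ATP; % is set by controls: 0 for no effect and ±100 for the full control effect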)
Summary of the method: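 qHTS format: compounds tested as titrations against IL-1beta/TNF-alpha-activated HepG2 lysate JNK3 with biotin-GST-cJun substrate and 10 uM ATP at room temperature. Loss of anti-phospho-cJun AlphaScreen signal indicates inhibition.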

[13] = molecular target: 3',5'-cyclic-AMP phosphodiesterase 4B (Homo sapiens) (UniProt Q07343); experiment: qHTS Assay for Inhibitors of PDE-IV (AID 607; active = well fitted activation curve with a large enough effect in the main read-out, with a control signal flat, not every such curve was filed as active; note: % of control where 0% means no effect)
Sequence of 3',5'-cyclic-AMP phosphodiesterase 4B (Homo sapiens) (Q07343 whole entry, looked up): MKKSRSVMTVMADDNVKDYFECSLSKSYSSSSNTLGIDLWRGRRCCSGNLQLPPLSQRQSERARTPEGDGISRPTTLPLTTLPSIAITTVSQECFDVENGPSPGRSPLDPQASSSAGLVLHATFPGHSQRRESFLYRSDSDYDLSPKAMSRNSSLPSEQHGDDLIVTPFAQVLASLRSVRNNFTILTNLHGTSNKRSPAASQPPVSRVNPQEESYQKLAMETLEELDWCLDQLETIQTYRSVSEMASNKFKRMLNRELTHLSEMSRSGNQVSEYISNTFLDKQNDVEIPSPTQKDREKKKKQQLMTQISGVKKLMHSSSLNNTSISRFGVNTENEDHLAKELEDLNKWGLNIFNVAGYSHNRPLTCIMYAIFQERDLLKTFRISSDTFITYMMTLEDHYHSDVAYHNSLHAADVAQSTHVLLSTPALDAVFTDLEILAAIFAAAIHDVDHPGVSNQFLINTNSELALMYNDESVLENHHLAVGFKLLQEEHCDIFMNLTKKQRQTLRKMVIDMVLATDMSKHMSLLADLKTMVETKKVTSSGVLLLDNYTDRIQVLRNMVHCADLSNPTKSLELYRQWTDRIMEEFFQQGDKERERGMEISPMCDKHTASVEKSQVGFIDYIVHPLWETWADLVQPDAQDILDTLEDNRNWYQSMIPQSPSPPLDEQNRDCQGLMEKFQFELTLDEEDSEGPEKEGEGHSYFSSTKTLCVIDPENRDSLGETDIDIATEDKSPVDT
Summary of the method: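 Cell-based read-out of cAMP via a modified cyclic nucleotide-gated channel and membrane potential dye (535/590 nm) in HEK293 cells expressing PDE4 endogenously. Compounds tested up to 22.9 uM final; 100 uM RO 20-1724 reference.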

[14] = qHTS Assay for Lipid Storage Modulators (AID 1519; calls by dose curve); conditions: Drosophila S3 cells, BODIPY lipid droplet/cell ratio, laser cytometry, cells loaded with oleic acid; for activity change, negative = inhibition: at 57.5 µM (top of the series)
Summary of the method: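 Cells seeded at 5,000 per well were treated with compounds over a concentration series and loaded with oleic acid (400 uM, as added). Lipid droplet fluorescence (488 nm excitation, 500-530 nm channel) was read by laser-scanning cytometry and normalized to 20 uM Triacsin C.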

[15] = molecular target: DNA dC->dU-editing enzyme APOBEC-3G (Homo sapiens) (UniProt Q9HC16); experiment: qHTS for inhibitors of Vif-A3G interactions: Validation (AID 588379); note: 0% is about no effect
Sequence of DNA dC->dU-editing enzyme APOBEC-3G (Homo sapiens) (Q9HC16 whole entry, looked up): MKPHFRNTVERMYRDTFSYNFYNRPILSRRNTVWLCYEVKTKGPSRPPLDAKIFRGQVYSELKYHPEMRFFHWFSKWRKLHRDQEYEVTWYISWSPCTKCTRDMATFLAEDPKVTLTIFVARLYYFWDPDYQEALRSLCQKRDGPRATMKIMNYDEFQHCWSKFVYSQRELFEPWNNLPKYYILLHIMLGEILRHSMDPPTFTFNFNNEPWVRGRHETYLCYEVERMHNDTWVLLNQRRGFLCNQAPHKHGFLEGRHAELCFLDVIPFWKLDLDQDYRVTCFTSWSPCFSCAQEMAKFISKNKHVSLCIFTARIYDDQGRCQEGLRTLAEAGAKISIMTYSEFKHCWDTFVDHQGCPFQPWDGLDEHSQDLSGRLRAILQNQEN
Summary of the method: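 HeLa cells stably expressing Vif and A3G-eYFP, 700 cells/well, incubated overnight at 37 deg C, then exposed to compound overnight at 37 deg C. Inhibition of Vif-mediated degradation read as increased yellow fluorescence (Ex 488/Em 500-530) by laser-scanning cytometry.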

[16] = molecular target: Glucocorticoid receptor (Homo sapiens) (UniProt P04150); experiment: GR-EFC Redistribution (AID 451; calls by dose curve; note: potency is the fitted concentration of half-maximal effect); conditions: CHO-K1 GR-EFC translocation, beta-gal luminescence, 2 h
Sequence of Glucocorticoid receptor (Homo sapiens) (P04150 whole entry, looked up, the tested form may be a part): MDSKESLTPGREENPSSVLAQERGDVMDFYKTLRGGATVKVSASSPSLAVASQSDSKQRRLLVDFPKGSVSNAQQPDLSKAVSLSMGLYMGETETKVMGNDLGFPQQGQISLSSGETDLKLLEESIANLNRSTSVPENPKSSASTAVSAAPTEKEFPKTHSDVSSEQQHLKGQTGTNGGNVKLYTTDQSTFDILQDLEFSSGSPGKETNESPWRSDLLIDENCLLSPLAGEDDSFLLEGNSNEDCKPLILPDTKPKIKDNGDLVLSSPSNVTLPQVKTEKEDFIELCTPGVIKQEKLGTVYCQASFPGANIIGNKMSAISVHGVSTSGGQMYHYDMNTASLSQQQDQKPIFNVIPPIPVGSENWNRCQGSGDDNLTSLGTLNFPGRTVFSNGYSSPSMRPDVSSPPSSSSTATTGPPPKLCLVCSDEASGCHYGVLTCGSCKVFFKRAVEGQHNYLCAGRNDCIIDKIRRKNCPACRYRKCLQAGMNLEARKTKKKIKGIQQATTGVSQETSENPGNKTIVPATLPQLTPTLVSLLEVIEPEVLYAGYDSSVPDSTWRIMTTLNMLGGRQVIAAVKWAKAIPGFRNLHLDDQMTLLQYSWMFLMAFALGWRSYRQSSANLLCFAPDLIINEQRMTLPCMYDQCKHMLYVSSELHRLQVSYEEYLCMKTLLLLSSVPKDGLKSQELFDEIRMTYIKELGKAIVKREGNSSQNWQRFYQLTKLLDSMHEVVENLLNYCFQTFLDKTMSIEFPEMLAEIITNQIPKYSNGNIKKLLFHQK
Summary of the method: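 CHO-K1 cells expressing nuclear EA and GR-ED fragments of b-gal; compounds titrated up to 46 uM final, 2 h at 37 C. GR nuclear translocation read as complemented b-gal luminescence after 1 h RT detection.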

[17] = molecular target: Ubiquitin carboxyl-terminal hydrolase 1 (Homo sapiens) (UniProt O94782); experiment: Inhibitors of USP1/UAF1: Pilot qHTS (AID 504865);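 note: rhodamine fluorescence freed from ubiquitin-rhodamine substrate followed over time; top concentration of the series differs between compounds; % is set by controls: 0 for no effect and ±100 for the full control effect; nearly all actives have a fitted effect of over 35% in size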
Sequence of Ubiquitin carboxyl-terminal hydrolase 1 (Homo sapiens) (O94782 whole entry, looked up): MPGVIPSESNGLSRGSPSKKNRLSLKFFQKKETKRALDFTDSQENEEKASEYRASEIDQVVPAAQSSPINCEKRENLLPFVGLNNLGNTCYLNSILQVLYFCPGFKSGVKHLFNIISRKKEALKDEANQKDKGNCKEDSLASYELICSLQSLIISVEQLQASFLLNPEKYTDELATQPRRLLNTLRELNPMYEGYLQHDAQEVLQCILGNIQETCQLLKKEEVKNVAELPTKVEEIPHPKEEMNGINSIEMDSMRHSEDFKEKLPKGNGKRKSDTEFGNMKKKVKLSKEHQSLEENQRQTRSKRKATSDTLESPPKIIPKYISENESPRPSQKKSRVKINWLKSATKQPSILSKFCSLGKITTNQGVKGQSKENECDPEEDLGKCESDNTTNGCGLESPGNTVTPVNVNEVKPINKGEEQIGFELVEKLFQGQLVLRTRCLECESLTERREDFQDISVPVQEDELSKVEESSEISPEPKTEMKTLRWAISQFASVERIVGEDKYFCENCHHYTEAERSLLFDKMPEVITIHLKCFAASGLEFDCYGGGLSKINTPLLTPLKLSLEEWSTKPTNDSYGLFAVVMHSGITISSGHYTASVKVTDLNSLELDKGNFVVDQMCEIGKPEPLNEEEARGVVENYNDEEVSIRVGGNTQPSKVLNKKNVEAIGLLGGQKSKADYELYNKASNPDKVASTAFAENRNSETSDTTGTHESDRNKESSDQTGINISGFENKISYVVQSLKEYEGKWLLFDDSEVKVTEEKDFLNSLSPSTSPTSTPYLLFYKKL
Summary of the method: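 Deubiquitinase activity followed as kinetic rhodamine fluorescence release from 150 nM Ub-Rho. 1 nM USP1/UAF1 with compound, after 15 min room-temperature preincubation, in HEPES pH 7.8 buffer containing TCEP, EDTA, BSA and Tween-20.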

[18] = molecular target: Glucocorticoid receptor (Homo sapiens) (UniProt P04150); experiment: GR-GFP Redistribution (AID 450;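 active = compounds whose dose series gives a full or clear partial fitted curve of increased nuclear translocation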; note: potency is the fitted concentration of half-maximal effect); conditions: U2OS GR-GFP nuclear translocation, laser cytometry, 2 h
[19] = molecular target: Cytochrome P450 1A2 (Homo sapiens) (UniProt P05177); experiment: p450-cyp1a2 (AID 410; calls by dose curve;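 note: -100% = full effect of reference inhibitor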)
Sequence of Cytochrome P450 1A2 (Homo sapiens) (P05177 whole entry, looked up): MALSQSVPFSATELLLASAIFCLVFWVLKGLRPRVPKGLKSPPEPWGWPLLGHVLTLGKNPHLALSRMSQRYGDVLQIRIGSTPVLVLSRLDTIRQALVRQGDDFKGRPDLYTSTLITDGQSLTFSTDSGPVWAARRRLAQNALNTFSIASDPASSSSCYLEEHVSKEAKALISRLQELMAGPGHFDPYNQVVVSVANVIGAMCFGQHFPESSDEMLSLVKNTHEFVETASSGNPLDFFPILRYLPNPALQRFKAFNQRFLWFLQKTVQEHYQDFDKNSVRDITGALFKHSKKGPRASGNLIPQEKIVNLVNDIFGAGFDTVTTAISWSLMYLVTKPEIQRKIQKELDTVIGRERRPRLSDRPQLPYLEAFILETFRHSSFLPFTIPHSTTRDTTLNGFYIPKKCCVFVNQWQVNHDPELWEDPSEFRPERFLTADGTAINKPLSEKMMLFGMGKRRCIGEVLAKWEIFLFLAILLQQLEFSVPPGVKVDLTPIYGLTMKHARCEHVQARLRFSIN
Summary of the method: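 Inhibition was calculated relative to 57 uM furafylline (full inhibition). The reaction used human CYP1A2 at 20nM with Luciferin-ME at its Km, 100uM, driven by an NADPH-regenerating system for 60 min at room temperature.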

[20] = Primary qHTS for small molecule stabilizers of the endoplasmic reticulum resident proteome: Secreted ER Calcium Modulated Protein (SERCaMP) assay (AID 1508630); note: % is set by controls: 0 for no effect and ±100 for the full control effect
Summary of the method: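 GLuc-SERCaMP-expressing SH-SY5Y cells, pretreated 16 h with compound, are challenged with thapsigargin to empty ER calcium stores; after 4 h, coelenterazine is added directly to the medium and luminescence is imaged.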

[21] = measured here: cell count channel max response
[22] = measured here: lipid channel max response

CC[N@@+]1([O-])C[C@]2(C)CC[C@@H](O)[C@@]34C5C[C@H]6CC[C@@]5(C(C[C@H]23)C41)[C@H](O)[C@@]6(O)CO (stereo not given in full)
active: Potency [1] 49.3 µM
inactive: Potency [2] | Potency [3] | Potency [4] | Potency [5] | Potency [6] | Potency [7] | outcome [8] | outcome [9]

CC1=CC2CC[C@@H]3[C@@H](C)C[C@H](C)[C@@H](C1)N23 (stereo not given in full)
inactive: Potency [1] | Potency [2] | Potency [3] | Potency [4] | Potency [5] | Potency [6] | Potency [7] | outcome [8] | outcome [9]

CC(C)C[C@H]1C(=O)N2CCCC2[C@]2(O)O[C@](NC(=O)[C@@H]3C=C4c5cccc6[nH]cc(c56)CC4N(C)C3)(C(C)C)C(=O)N12 (stereo not given in full)
inactive: Potency [10] | Potency [11]

O=C1Nc2ccccc2C2(CCN(CCc3ccc(C(F)(F)F)cc3)CC2)O1
inactive: Potency [11]
active: Potency [10] 7.94 µM

CN1C(=O)COc2c(C(=O)N[C@@H]3CN4CCC3CC4)cc(Cl)cc21
inactive: outcome [12] | Potency [13] | activity change, negative = inhibition [14] 3.71% | Potency [15] | Potency [11]
5.55%: max response [14, 21]
11.3%: max response [14, 22]

CCCCCCC[n+]1ccc(-c2cc[n+](CCCCCCC)cc2)cc1
inactive: Potency [16] > 46 µM | Potency [13] | Potency [17] | Potency [11]

CNCCc1c[nH]c2ccccc12
inactive: Potency [18] > 20.6 µM | Potency [1] | Potency [2] | Potency [3] | Potency [4] | Potency [5] | Potency [6] | Potency [7] | outcome [8] | outcome [9]

CNCC/C=C\c1cccnc1
-3.17%: max response [14, 22]
-7.59%: max response [14, 21]
inactive: Potency [19] | Potency [18] > 46 µM | Potency [16] > 46 µM | outcome [12] | Potency [13] | activity change, negative = inhibition [14] 4.36% | Potency [17] | Potency [15] | Potency [20]

C=CCN1C[C@H](C)N([C@H](c2ccc(C(=O)N(CC)CC)cc2)c2cccc(O)c2)C[C@H]1C
inactive: Potency [18] > 46 µM | Potency [16] > 46 µM | outcome [12] | Potency [13] | Potency [10] | Potency [17] | Potency [15]

C=C1[C@@H](O)C2C=CC[C@H](C)C(=O)[C@@](C)(O)C=C[C@@H](OC(C)=O)[C@@]23C(=O)N[C@H](Cc2ccccc2)[C@@H]3[C@@H]1C (stereo not given in full)
inactive: Potency [19] | Potency [18] > 46 µM | Potency [16] > 46 µM | outcome [12] | Potency [13] | Potency [10] | Potency [17] | Potency [15] | Potency [20]

From PubChem BioAssay (NCATS)
